Common to all, as to test: yeast three-hybrid, YBZ-1, SC-Leu-His + 0.5 mM 3-AT, 4 days
Settings in all cases: tags: N-Gal4 AD-HA kept; label: inside an RPR1-promoter hybrid RNA with tandem MS2 sites; ssRNA

One assay has as its target PUM1 PUF domain R3-LFR (Homo sapiens, UniProt Q14671 828-1176, C935L;R936F;Q939R). The procedure, abridged: (§1)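 The interaction score is the log change in how often each variant appears, from input to selection. Frequencies came from PCR-amplified, Illumina-sequenced repeat regions of Pumilio-1 PUF domain libraries grown in strain YBZ-1 (LexA–MS2 coat fusion, HIS3 reporter) alongside matching RNA elements. Input plates were SC-Leu and selection plates were SC-Leu-His + 0.5 mM 3-AT, each for four days, and the log2 calculation used a pseudocount of 1 where a variant was absent.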

In a further assay the target is PUM1 PUF domain R3-FRD (Homo sapiens, UniProt Q14671 828-1176, C935F;Q939D). The method in brief:
as §1

For the next assay, the target named is PUM1 PUF domain R8-PWN (Homo sapiens, UniProt Q14671 828-1176, N1122P;Y1123W;Q1126N). The method in brief: as §1
In another assay the target is PUM1 PUF domain R5-TRL (Homo sapiens, UniProt Q14671 828-1176, C1007T;Q1011L). The method in brief:
as §1

Another assay deals with PUM1 PUF domain R5-PFP (Homo sapiens, UniProt Q14671 828-1176, C1007P;R1008F;Q1011P). The method in brief:
as §1

The next assay has as its target PUM1 PUF domain R3-PYL (Homo sapiens, UniProt Q14671 828-1176, C935P;R936Y;Q939L). The procedure, abridged: as §1
The target in another assay is PUM1 PUF domain R4-GMG (Homo sapiens, UniProt Q14671 828-1176, N971G;H972M;Q975G). The method in brief:
as §1

The target of a further assay is T1, PUM1 PUF domain R6-THR (Homo sapiens, UniProt Q14671 828-1176, N1043T;Y1044H;Q1047R).
T1 sequence: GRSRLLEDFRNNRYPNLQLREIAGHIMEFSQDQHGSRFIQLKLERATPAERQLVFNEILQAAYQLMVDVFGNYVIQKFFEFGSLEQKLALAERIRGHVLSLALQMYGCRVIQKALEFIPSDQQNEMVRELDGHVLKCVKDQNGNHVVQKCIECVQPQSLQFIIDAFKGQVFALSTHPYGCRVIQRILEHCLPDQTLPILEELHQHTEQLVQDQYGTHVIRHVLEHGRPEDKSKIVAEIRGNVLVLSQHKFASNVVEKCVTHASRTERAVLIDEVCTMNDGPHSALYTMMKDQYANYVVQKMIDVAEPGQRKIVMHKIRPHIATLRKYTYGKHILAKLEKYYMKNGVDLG
The method in brief:
as §1

For another assay, the target named is PUM1 PUF domain R1-RSS (Homo sapiens, UniProt Q14671 828-1176, S863R;R864S;Q867S). The procedure, abridged:
as §1

Another assay has as its target PUM1 PUF domain R4-VNG (Homo sapiens, UniProt Q14671 828-1176, N971V;H972N;Q975G). The procedure, abridged:
as §1

Regarding “GGCUAGAACUAGUGGAUCCCCCGGCGCCCGGCGGCUCGAGCCCGGGUAAGUGUAAGUAGUCUGCAUGCCGCCGGGCGCCAUGCCUGCAGGUCGACUCUAGAAAACAUG”, the binding signal is 5.96 log2 enrichment (interaction score) with PUM1 PUF domain R3-LFR and 5.68 log2 enrichment (interaction score) with PUM1 PUF domain R3-FRD.
In the case of “GGCUAGAACUAGUGGAUCCCCCGGCGCCCGGCGGCUCGAGCCCGGGUAAGCGUAAAUAGUCUGCAUGCCGCCGGGCGCCAUGCCUGCAGGUCGACUCUAGAAAACAUG”, the binding signal with PUM1 PUF domain R8-PWN was 3.44 log2 enrichment (interaction score).
Take “GGCUAGAACUAGUGGAUCCCCCGGCGCCCGGCGGCUCGAGCCCGGGUAAGUGUUAAUAGUCUGCAUGCCGCCGGGCGCCAUGCCUGCAGGUCGACUCUAGAAAACAUG”: in the assay with PUM1 PUF domain R5-TRL, the binding signal was 2.18 log2 enrichment (interaction score).
For the sequence “GGCUAGAACUAGUGGAUCCCCCGGCGCCCGGCGGCUCGAGCCCGGGUAAGUGUAAUUAGUCUGCAUGCCGCCGGGCGCCAUGCCUGCAGGUCGACUCUAGAAAACAUG”, the binding signal with PUM1 PUF domain R3-LFR is 5 log2 enrichment (interaction score).
“GGCUAGAACUAGUGGAUCCCCCGGCGCCCGGCGGCUCGAGCCCGGGUAAGUGUAAAUAGUCUGCAUGCCGCCGGGCGCCAUGCCUGCAGGUCGACUCUAGAAAACAUG”: the binding signal with PUM1 PUF domain R5-PFP was 4.69 log2 enrichment (interaction score); with PUM1 PUF domain R5-TRL, 3.3 log2 enrichment (interaction score); with PUM1 PUF domain R3-PYL, 5.55 log2 enrichment (interaction score); with PUM1 PUF domain R4-GMG it was 1.25 log2 enrichment (interaction score); with PUM1 PUF domain R3-LFR, 1.74 log2 enrichment (interaction score); with PUM1 PUF domain R6-THR it was 3.12 log2 enrichment (interaction score).
For the sequence “GGCUAGAACUAGUGGAUCCCCCGGCGCCCGGCGGCUCGAGCCCGGGUAAGUGUAAAUGGUCUGCAUGCCGCCGGGCGCCAUGCCUGCAGGUCGACUCUAGAAAACAUG”, the binding signal in the assay with PUM1 PUF domain R1-RSS is 2.55 log2 enrichment (interaction score).
Consider “GGCUAGAACUAGUGGAUCCCCCGGCGCCCGGCGGCUCGAGCCCGGGUAAGUGUAAAUCGUCUGCAUGCCGCCGGGCGCCAUGCCUGCAGGUCGACUCUAGAAAACAUG”, for which the binding signal in the assay with PUM1 PUF domain R1-RSS is 3.93 log2 enrichment (interaction score).
Consider “GGCUAGAACUAGUGGAUCCCCCGGCGCCCGGCGGCUCGAGCCCGGGUAAGUGUAUAUAGUCUGCAUGCCGCCGGGCGCCAUGCCUGCAGGUCGACUCUAGAAAACAUG”, for which the binding signal is 2.85 log2 enrichment (interaction score) in the assay with PUM1 PUF domain R4-GMG and 2.54 log2 enrichment (interaction score) with PUM1 PUF domain R4-VNG.
As for “GGCUAGAACUAGUGGAUCCCCCGGCGCCCGGCGGCUCGAGCCCGGGUAAGUGUAAAUUGUCUGCAUGCCGCCGGGCGCCAUGCCUGCAGGUCGACUCUAGAAAACAUG”, the binding signal with PUM1 PUF domain R1-RSS was 3.21 log2 enrichment (interaction score).

Source of the values: publication PMC8384837, “Expanding the binding specificity for RNA recognition by a PUF domain”.
